Measurements from PubChem BioAssay (NCATS).
Results filed as inconclusive are left out. Active and inactive are the calls of the source. Unless noted, calls follow the shape of the dose curve; as a rule, active = well fitted curve in the direction sought with a large enough effect; inconclusive = small, poorly fitted or top-dose-only effect, or another doubt; inactive = no such curve, though single readings can be large; an effect the other way counts as inactive or inconclusive.

Key:
[1] = target: Cytochrome P450 1A2 (Homo sapiens) (UniProt P05177); experiment: p450-cyp1a2 (AID 410; calls by dose curve; also: potency is read from the fitted curve at half-maximal effect)
Sequence of Cytochrome P450 1A2 (Homo sapiens) (P05177 whole entry, looked up): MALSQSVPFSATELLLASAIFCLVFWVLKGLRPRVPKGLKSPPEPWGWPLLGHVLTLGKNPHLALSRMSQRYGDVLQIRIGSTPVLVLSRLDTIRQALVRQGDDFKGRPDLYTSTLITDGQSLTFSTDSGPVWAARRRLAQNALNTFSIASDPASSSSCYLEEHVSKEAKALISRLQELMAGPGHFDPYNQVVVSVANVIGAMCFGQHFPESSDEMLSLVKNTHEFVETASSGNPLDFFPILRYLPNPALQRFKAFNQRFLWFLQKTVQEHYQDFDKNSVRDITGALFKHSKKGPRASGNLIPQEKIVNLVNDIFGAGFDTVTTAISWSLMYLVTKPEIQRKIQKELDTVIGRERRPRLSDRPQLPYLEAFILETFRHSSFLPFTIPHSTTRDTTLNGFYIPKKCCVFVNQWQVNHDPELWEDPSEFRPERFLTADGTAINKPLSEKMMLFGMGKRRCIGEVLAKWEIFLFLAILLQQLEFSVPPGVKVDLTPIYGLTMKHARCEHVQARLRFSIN
How it was run: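 Human CYP1A2 (20nM) demethylated Luciferin-ME at its Km (100uM) in 100mM KPO4. After 10 min compound preincubation, NADPH regeneration ran the reaction 60 min at room temperature. Luciferin was read by luminescence, normalized to 57 uM furafylline.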

[2] = target: Glucocorticoid receptor (Homo sapiens) (UniProt P04150); experiment: GR-GFP Redistribution (AID 450;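 active = compounds whose dose series gives a full or clear partial fitted curve of increased nuclear translocation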; also: potency is read from the fitted curve at half-maximal effect)
Sequence of Glucocorticoid receptor (Homo sapiens) (P04150 whole entry, looked up, the tested form may be a part): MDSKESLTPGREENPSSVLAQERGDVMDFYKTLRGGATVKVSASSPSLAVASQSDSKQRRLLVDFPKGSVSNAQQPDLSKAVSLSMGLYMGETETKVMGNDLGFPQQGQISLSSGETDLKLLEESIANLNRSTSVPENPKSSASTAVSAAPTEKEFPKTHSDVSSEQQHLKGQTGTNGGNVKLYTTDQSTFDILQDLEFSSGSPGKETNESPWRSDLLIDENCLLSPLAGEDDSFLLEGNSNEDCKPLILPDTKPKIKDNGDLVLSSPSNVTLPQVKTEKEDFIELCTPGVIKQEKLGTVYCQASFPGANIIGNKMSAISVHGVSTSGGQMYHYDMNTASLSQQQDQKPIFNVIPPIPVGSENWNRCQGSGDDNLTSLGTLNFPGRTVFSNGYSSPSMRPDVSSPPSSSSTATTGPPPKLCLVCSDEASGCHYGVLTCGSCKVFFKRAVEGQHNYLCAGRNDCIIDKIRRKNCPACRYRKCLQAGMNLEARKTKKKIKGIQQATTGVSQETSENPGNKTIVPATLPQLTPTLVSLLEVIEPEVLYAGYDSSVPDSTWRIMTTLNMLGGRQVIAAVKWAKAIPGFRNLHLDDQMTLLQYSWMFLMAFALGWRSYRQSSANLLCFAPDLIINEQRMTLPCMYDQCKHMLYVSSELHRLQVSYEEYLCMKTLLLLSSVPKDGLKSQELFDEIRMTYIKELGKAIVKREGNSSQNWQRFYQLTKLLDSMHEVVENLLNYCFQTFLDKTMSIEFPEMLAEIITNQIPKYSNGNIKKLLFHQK

[3] = target: Glucocorticoid receptor (Homo sapiens) (UniProt P04150); experiment: GR-EFC Redistribution (AID 451; calls by dose curve; also: potency is read from the fitted curve at half-maximal effect); details: CHO-K1 GR-EFC translocation, beta-gal luminescence, 2 h
How it was run: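 Translocation of GR-ED fusion to nuclear EA restores b-gal, read by luminescence after 1 h room-temperature detection. Engineered CHO-K1 biosensor cells, 1,000/well, exposed 2 h at 37 C to titrations up to 46 uM final.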

[4] = target: Mitogen-activated protein kinase 10 (Mus musculus) (UniProt Q61831); experiment: JNK3 AlphaScreen Assay (AID 530; active = well fitted curve in either direction with a large enough effect, not every such curve was filed as active;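 also: kinase came from lysate of stimulated human HepG2 cells; signal reports phosphorylation of biotinylated GST-cJun 1-79 at Ser73 with 10 µM ATP; % is scaled to controls: 0 for no effect and ±100 for the full control effect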)
How it was run: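 Room-temperature AlphaScreen kinase assay; pre-activated HepG2 lysate as JNK3 source, biotin-GST-cJun(1-79) substrate, 10 uM ATP, compound 15 min preincubation.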

[5] = target: 3',5'-cyclic-AMP phosphodiesterase 4B (Homo sapiens) (UniProt Q07343); experiment: qHTS Assay for Inhibitors of PDE-IV (AID 607; active = well fitted activation curve with a large enough effect in the main read-out, with a control signal flat, not every such curve was filed as active; also: % of control where 0% means no effect)
Sequence of 3',5'-cyclic-AMP phosphodiesterase 4B (Homo sapiens) (Q07343 whole entry, looked up): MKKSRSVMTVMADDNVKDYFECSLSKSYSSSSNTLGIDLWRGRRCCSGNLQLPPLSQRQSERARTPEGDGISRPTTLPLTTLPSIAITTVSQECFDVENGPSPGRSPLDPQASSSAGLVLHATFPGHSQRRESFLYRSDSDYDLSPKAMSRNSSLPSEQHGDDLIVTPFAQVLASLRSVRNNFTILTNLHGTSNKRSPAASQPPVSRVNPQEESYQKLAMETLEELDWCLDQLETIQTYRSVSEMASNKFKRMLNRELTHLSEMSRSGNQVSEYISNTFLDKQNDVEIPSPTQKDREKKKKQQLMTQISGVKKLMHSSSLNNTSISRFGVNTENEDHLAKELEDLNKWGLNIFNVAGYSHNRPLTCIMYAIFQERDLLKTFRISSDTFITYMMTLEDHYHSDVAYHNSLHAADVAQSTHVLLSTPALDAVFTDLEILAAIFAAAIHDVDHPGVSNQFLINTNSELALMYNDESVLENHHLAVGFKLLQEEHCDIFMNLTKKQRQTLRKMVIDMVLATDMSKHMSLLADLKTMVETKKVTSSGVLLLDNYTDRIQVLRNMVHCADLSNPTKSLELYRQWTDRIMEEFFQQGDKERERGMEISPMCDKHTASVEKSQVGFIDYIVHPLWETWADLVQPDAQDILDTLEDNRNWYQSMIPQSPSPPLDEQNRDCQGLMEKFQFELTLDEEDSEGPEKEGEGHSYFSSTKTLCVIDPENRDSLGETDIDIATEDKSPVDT
How it was run: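 Live HEK293 cells with a modified cyclic nucleotide-gated (CNG) channel report intracellular cAMP via membrane-potential dye fluorescence (ex 535/em 590 nm). Endogenous PDE-IV was targeted. Compounds were tested at up to 22.9 uM final; RO 20-1724 100 uM served as control.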

[6] = target: Cytochrome P450 2C19 (Homo sapiens) (UniProt P33261); experiment: qHTS Assay for Inhibitors and Substrates of Cytochrome P450 2C19 (AID 899); also: potency is read from the fitted curve at half-maximal effect; nearly all actives have a fitted effect of over 60% in size
Sequence of Cytochrome P450 2C19 (Homo sapiens) (P33261 whole entry, looked up): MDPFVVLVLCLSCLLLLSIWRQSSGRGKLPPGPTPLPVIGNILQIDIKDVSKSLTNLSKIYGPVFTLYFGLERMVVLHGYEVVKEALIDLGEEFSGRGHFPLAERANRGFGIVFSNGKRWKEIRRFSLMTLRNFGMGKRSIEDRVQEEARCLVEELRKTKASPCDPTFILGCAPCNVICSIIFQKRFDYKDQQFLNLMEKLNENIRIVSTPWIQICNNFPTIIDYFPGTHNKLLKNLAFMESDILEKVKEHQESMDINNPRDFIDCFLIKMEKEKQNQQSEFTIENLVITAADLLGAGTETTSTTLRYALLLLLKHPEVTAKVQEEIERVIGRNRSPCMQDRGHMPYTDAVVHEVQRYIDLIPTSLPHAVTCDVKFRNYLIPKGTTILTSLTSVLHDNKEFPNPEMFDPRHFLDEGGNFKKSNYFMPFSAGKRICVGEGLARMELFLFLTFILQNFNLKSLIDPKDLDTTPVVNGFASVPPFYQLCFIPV
How it was run: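 Reactions contain 5nM enzyme, 10uM Luciferin-H EGE (KM) and 50mM KPO4; compound preincubates 10 min at 37C, NADPH regeneration starts turnover for 60 min. Luminescence after detection reagent gives activity.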

[7] = target: ATP-dependent 6-phosphofructokinase (Trypanosoma brucei brucei) (UniProt O15648); experiment: qHTS Assay to Find Inhibitors of T. brucei phosphofructokinase: hit validation (AID 492961);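 also: luminescence reports ADP formed as PFK phosphorylates fructose-6-phosphate with ATP; % is scaled to controls: 0 for no effect and ±100 for the full control effect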
Sequence of ATP-dependent 6-phosphofructokinase (Trypanosoma brucei brucei) (O15648 whole entry, looked up): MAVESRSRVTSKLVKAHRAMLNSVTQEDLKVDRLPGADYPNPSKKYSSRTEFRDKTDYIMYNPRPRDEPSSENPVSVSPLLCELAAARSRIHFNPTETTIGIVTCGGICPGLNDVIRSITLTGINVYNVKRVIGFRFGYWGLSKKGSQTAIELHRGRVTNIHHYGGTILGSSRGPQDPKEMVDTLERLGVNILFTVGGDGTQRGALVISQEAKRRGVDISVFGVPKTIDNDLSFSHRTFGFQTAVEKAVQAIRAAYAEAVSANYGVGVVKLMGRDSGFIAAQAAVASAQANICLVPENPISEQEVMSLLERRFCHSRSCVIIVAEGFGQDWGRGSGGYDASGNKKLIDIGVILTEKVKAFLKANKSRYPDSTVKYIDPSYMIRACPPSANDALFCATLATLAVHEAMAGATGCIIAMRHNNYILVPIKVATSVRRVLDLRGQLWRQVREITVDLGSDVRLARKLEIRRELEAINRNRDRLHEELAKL
How it was run: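 Measures ADP output of PFK (1.25 nM) at 0.1 mM ATP, 0.5 mM F6P, pH 8.0 TEA buffer with 5 mM MgCl2. No-enzyme wells define full inhibition; uninhibited enzyme wells define zero.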

[8] = target: Ubiquitin carboxyl-terminal hydrolase 1 (Homo sapiens) (UniProt O94782); experiment: Inhibitors of USP1/UAF1: Pilot qHTS (AID 504865);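 also: rhodamine fluorescence freed from ubiquitin-rhodamine substrate followed over time; top concentration of the series differs between compounds; % is scaled to controls: 0 for no effect and ±100 for the full control effect; nearly all actives have a fitted effect of over 35% in size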
Sequence of Ubiquitin carboxyl-terminal hydrolase 1 (Homo sapiens) (O94782 whole entry, looked up): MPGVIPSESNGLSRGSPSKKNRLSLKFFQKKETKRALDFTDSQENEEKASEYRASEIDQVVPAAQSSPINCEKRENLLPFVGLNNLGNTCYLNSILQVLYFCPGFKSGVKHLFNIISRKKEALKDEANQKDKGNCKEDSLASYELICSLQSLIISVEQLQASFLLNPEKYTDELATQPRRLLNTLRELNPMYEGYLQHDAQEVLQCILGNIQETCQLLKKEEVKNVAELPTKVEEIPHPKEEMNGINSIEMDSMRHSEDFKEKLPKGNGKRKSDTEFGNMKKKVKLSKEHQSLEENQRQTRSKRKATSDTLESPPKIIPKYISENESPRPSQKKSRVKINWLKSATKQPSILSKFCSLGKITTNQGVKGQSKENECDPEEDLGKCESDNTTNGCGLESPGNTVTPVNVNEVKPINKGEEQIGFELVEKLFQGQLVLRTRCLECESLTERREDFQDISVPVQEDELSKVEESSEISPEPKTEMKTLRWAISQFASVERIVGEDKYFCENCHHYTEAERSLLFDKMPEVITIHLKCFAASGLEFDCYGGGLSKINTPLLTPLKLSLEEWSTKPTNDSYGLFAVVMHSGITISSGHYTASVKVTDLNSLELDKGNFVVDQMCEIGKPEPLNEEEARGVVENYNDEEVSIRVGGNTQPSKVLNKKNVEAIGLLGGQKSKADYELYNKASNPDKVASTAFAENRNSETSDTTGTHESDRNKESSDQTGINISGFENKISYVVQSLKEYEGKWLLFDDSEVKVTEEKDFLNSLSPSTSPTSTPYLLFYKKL
How it was run: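 Deubiquitinase activity followed as kinetic rhodamine fluorescence release from 150 nM Ub-Rho. 1 nM USP1/UAF1 with compound, after 15 min room-temperature preincubation, in HEPES pH 7.8 buffer containing TCEP, EDTA, BSA and Tween-20.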

[9] = target: DNA dC->dU-editing enzyme APOBEC-3G (Homo sapiens) (UniProt Q9HC16); experiment: qHTS for inhibitors of Vif-A3G interactions: Validation (AID 588379); also: 0% is about no effect
Sequence of DNA dC->dU-editing enzyme APOBEC-3G (Homo sapiens) (Q9HC16 whole entry, looked up): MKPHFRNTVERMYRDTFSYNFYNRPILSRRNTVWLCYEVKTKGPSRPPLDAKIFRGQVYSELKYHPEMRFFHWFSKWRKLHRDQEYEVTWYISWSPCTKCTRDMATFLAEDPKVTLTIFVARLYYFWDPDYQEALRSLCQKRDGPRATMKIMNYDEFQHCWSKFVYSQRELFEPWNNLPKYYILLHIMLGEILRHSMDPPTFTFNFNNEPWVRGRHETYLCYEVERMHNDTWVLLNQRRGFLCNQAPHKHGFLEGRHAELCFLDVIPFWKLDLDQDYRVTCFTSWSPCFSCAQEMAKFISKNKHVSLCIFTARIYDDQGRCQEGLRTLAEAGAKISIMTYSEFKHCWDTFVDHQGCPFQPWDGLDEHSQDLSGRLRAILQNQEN
How it was run: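 HeLa cells stably expressing Vif and A3G-eYFP, 700 cells/well, incubated overnight at 37 deg C, then exposed to compound overnight at 37 deg C. Inhibition of Vif-mediated degradation read as increased yellow fluorescence (Ex 488/Em 500-530) by laser-scanning cytometry.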

[10] = target: Luciferin 4-monooxygenase (Photinus pyralis) (UniProt P08659); experiment: Biochemical firefly luciferase enzyme assay for NPC (AID 624030);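 also: purified P. pyralis luciferase at 10 nM with luciferin and ATP substrate; 0% = DMSO and -100% = full luciferase inhibition by PTC124 control; nearly all actives have a fitted effect of over 70% in size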
Sequence of Luciferin 4-monooxygenase (Photinus pyralis) (P08659 whole entry, looked up): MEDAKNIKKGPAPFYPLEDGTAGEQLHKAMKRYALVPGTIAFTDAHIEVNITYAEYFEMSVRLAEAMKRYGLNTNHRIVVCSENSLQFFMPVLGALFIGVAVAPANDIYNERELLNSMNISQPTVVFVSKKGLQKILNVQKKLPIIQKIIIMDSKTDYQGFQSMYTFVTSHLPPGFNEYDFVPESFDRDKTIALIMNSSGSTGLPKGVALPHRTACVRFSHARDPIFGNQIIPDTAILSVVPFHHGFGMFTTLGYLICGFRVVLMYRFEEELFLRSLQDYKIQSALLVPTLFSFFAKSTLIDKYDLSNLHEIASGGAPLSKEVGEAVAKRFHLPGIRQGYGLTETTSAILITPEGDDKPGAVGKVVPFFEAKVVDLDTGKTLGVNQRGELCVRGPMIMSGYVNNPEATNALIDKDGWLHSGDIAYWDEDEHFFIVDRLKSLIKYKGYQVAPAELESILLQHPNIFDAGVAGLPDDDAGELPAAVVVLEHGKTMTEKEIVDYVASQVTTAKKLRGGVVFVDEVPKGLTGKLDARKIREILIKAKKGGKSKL
How it was run: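 Direct inhibition of firefly luciferase enzyme (10 nM final, 50 mM Tris Acetate) assessed by luminescence within 5 minutes. Percent activity scaled between DMSO and PTC124 positive control, with concentration-effect curves classified by fit quality and response.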

[11] = S16 Schwann cell viability assay (CellTiter-Glo assay) (AID 624031);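 also: native untransfected S16 rat Schwann cells; cellular ATP luminescence as a viability measure; plate controls were DMSO-treated cells for no effect and cell-free wells for full effect; nearly all actives have a fitted effect of over 70% in size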
How it was run: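 Following overnight culture in 10% FBS DMEM, parental S16 rat Schwann cells are dosed for 24 h at 37 °C. Viability is read as CellTiter-Glo luminescence and expressed as % activity relative to DMSO (0%) and no-cell wells.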

[12] = S16 Schwann cell PMP22 intronic element firefly luciferase assay (AID 624032);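 also: plate controls were DMSO for no effect and PTC124 positive control mean for full effect; nearly all actives have a fitted effect of over 30% in size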
How it was run: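 Luciferase reporter of PMP22 intronic-element expression in stably transfected S16 rat Schwann cells, read by ONE-Glo luminescence after 24 h compound exposure at 37 C. Activity scaled between DMSO (0%) and positive-control PTC124; concentration-effect curves quality-classified.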

[13] = S16 Schwann cell PMP22 intronic element beta-lactamase assay (AID 624044; calls by dose curve;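 also: 0% = DMSO and -100% = potassium clavulanate positive control; nearly all actives have a fitted effect of over 15% in size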); details: S16 rat Schwann cells, PMP22 element beta-lactamase FRET, 24 h; ratio activity, negative = inhibition: at 38.3 µM (top of the series)
How it was run: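 Rat S16 Schwann cells with beta-Lac driven by a PMP22 intronic element, compound-treated 24 h at 37 °C. LiveBLAzer FRET B/G read: 460 nm normalized to potassium clavulanate vs DMSO; 535 nm FRET as viability; concentration-effect curves classified.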

[14] = qHTS profiling for inhibitors of Plasmodium falciparum proliferation (AID 504749);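 also: 0% = DMSO vehicle and full inhibition = artemisinin control; nearly all actives have a fitted effect of over 60% in size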; details: P. falciparum in erythrocytes, SYBR Green DNA, 72 h, at 28.7 µM (top of the series)
How it was run: (§1)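 Three-day growth assay of blood-stage parasites in erythrocytes (0.3% parasitemia, 2.5% hematocrit) at 37 C, 5% CO2, quantified by SYBR Green DNA staining after overnight detergent lysis.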

[15] = test system: 3D7; experiment: as above; details: P. falciparum in erythrocytes, SYBR Green DNA, 72 h; series mostly up to 28.7 µM
How it was run: as §1

[16] = test system: 7G8; experiment: as above; details: P. falciparum in erythrocytes, SYBR Green DNA, 72 h; series mostly up to 28.7 µM
How it was run: as §1

[17] = test system: AA1029; experiment: as above; details: P. falciparum in erythrocytes, SYBR Green DNA, 72 h; series mostly up to 28.7 µM
How it was run: as §1

[18] = test system: AS120; experiment: as above; details: P. falciparum in erythrocytes, SYBR Green DNA, 72 h; series mostly up to 28.7 µM
How it was run: as §1

[19] = test system: ATS189; experiment: as above; details: P. falciparum in erythrocytes, SYBR Green DNA, 72 h; series mostly up to 28.7 µM
How it was run: as §1

[20] = test system: ATS95; experiment: as above; details: P. falciparum in erythrocytes, SYBR Green DNA, 72 h; series mostly up to 28.7 µM
How it was run: as §1

[21] = test system: C2A; experiment: as above; details: P. falciparum in erythrocytes, SYBR Green DNA, 72 h; series mostly up to 28.7 µM
How it was run: as §1

[22] = test system: CP185; experiment: as above; details: P. falciparum in erythrocytes, SYBR Green DNA, 72 h; series mostly up to 28.7 µM
How it was run: as §1

[23] = test system: CP191; experiment: as above; details: P. falciparum in erythrocytes, SYBR Green DNA, 72 h; series mostly up to 28.7 µM
How it was run: as §1

[24] = test system: CP192; experiment: as above; details: P. falciparum in erythrocytes, SYBR Green DNA, 72 h; series mostly up to 28.7 µM
How it was run: as §1

[25] = test system: CP194; experiment: as above; details: P. falciparum in erythrocytes, SYBR Green DNA, 72 h; series mostly up to 28.7 µM
How it was run: as §1

[26] = test system: CP201; experiment: as above; details: P. falciparum in erythrocytes, SYBR Green DNA, 72 h; series mostly up to 28.7 µM
How it was run: as §1

[27] = test system: CP203; experiment: as above; details: P. falciparum in erythrocytes, SYBR Green DNA, 72 h; series mostly up to 28.7 µM
How it was run: as §1

[28] = test system: CP211; experiment: as above; details: P. falciparum in erythrocytes, SYBR Green DNA, 72 h; series mostly up to 28.7 µM
How it was run: as §1

[29] = test system: CP215; experiment: as above; details: P. falciparum in erythrocytes, SYBR Green DNA, 72 h; series mostly up to 28.7 µM
How it was run: as §1

[30] = test system: CP217; experiment: as above; details: P. falciparum in erythrocytes, SYBR Green DNA, 72 h; series mostly up to 28.7 µM
How it was run: as §1

[31] = test system: CP237; experiment: as above; details: P. falciparum in erythrocytes, SYBR Green DNA, 72 h; series mostly up to 28.7 µM
How it was run: as §1

[32] = test system: CP238; experiment: as above; details: P. falciparum in erythrocytes, SYBR Green DNA, 72 h; series mostly up to 28.7 µM
How it was run: as §1

[33] = test system: CP247; experiment: as above; details: P. falciparum in erythrocytes, SYBR Green DNA, 72 h; series mostly up to 28.7 µM
How it was run: as §1

[34] = test system: CP250; experiment: as above; details: P. falciparum in erythrocytes, SYBR Green DNA, 72 h; series mostly up to 28.7 µM
How it was run: as §1

[35] = test system: CP252; experiment: as above; details: P. falciparum in erythrocytes, SYBR Green DNA, 72 h; series mostly up to 28.7 µM
How it was run: as §1

[36] = test system: CP256; experiment: as above; details: P. falciparum in erythrocytes, SYBR Green DNA, 72 h; series mostly up to 28.7 µM
How it was run: as §1

O=C(O)[C@H]1C[C@@H](CP(=O)(O)O)CCN1
inactive: Potency [2] > 46 µM | Potency [3] > 46 µM | Potency [4] | Potency [5] | Potency [7] | Potency [8] | outcome [9] | Potency [10] | Potency [11] | Potency [12] | Potency [13] | activity, negative = inhibition ([14]; parasite line A) -7.9% | activity, negative = inhibition ([14]; parasite line B) -2.91% | Potency [15] | Potency [16] | Potency [17] | Potency [18] | Potency [19] | Potency [20] | Potency [21] | Potency [22] | Potency [23] | Potency [24] | Potency [25] | Potency [26] | Potency [27] | Potency [28] | Potency [29] | Potency [30] | Potency [31] | Potency [32] | Potency [33] | Potency [34] | Potency [35] | Potency [36]
active: Potency [1] 25.1 µM | Potency [6] 7.94 µM
